Laboratory results: PubChem BioAssay AID652048 (National Center for Advancing Translational Sciences (NCATS), 2013)
Hit rate of the full screen: of about 410,000 compounds, about 2,400 (0.59%) were called active. Shown is part of a subset that was picked to be rich in actives. Values without a mark were called inactive. Cut-off read from the data, not from the text of the source: active = max activation above about 30%; inactive = the rest. *1 amine or outer side, *2 acyl side, *3 side chain or, on linkers, in order; H or OH if unused. Where a SMILES comes first, the peptide text is derived from it. Bridges are numbered along the chain shown (N, C = ends). [ ]: non-standard residue; d: D form. The star is where a group is joined. X2 = NC1=N[C@@H]([C@H](N[*:1])C(=O)[*:2])C[C@H](O)N1; ΔAla(Z-3-ureido) = NC(=O)N/C=C(\N)C(=O)O; β3hOrn = NCCC[C@H](N)CC(=O)*; Dap = NC[C@H](N)C(=O)O

Each compound was assayed against D(3) dopamine receptor (Homo sapiens) (UniProt P35462) (assay: qHTS of D3 Dopamine Receptor Agonist: qHTS). Conditions: D3R DiscoveRx beta-arrestin cells, luminescence, 90 min; stronger effect = higher value.
Chain of D(3) dopamine receptor (Homo sapiens) (P35462 whole entry, looked up): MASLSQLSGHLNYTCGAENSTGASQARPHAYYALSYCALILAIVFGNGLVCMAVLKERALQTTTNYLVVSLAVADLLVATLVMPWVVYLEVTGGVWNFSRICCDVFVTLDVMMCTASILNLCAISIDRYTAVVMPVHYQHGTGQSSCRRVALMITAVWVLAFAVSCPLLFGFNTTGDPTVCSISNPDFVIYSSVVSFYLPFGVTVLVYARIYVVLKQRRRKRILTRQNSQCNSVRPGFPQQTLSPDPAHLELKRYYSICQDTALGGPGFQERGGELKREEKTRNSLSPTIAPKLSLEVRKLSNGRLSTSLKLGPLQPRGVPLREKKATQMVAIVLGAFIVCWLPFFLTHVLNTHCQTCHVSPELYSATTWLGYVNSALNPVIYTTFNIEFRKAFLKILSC
Outline: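 Cells at 1500/well, incubated overnight, then treated with pinned compounds (dopamine as control) for 90 min at 37 degrees C. DiscoveRx reagent added for 30 - 60 minutes at room temperature; luminescence read.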
Note: 0% is about no effect.

First: COc1cc(-n2c(C)nc3cc(C(=O)NCc4ccco4)ccc32)cc(OC)c1OC
Second: COc1cc(C(=O)NCC(=O)N2CC=C(c3ccccc3)CC2)cc(OC)c1OC
The max activation of the first is lower: -12.8% for the first, -3.75% for the second.

First: Cc1cccc(C(CC(=O)NCC2(c3ccccc3)CCCC2)c2ccccc2)c1O (centres undefined)
Second: COc1cc2ccccc2cc1C(=O)Nc1cccc(-c2nc3ccccc3o2)c1
The max activation of the first is lower: -11.1% for the first, 9.76% for the second.

Going from `CCOc1ccccc1N(CC)C(=O)c1cc2ccc3cccnc3c2[nH]1` to `CCN(C(=O)c1sc2cc(OC)ccc2c1Cl)c1ccccc1`, the max activation falls from 8.81% to -6.98%.

First: Cc1ccc(-c2nnc(CN3CCN(C)CC3)o2)cc1
Second: Cc1ccc(C)c(N2CCN(Cc3nnc(-c4ccccc4)o3)CC2)c1
The max activation of the first is higher: -9.28% for the first, -22.5% for the second.

First: NNc1nnc(Cc2ccncc2)c2ccccc12
Second: CCCC(=O)Nc1ccc(NC(=O)c2sc3ccccc3c2Cl)cc1
The max activation of the first is higher: 4.9% for the first, -7.19% for the second.

Compared with `COc1cc(CNCCSc2nnnn2C)ccc1OCc1c(F)cccc1Cl`, `C=CCc1ccc(OCC(O)CN2CCN(Cc3ccccc3)CC2)c(OC)c1` (centres undefined) is higher in max activation: -12.1% for the first, -9.27% for the second.

Going from `COc1ccc(N(Cc2ccc(N(C)C)cc2)C(=O)c2ccc(S(C)(=O)=O)cc2)cc1` to `CCOc1cccc(NC(=O)c2ccc(F)c(S(=O)(=O)N(CC)c3cccc(C)c3)c2)c1`, the max activation rises from -1.61% to 6.21%.

First: CCC(C)[C@@H](N)C(=O)O (some centres undefined)
Second: CO[C@H]1[C@@H](O)[C@H](N)[C@@H](O[C@H]2O[C@H]([C@H](C)N)CC[C@H]2N)[C@H](O)[C@@H]1N(C)C(=O)CN
The max activation of the first is lower: 1.21% for the first, 4.34% for the second.

Compared with `COc1cc(NS(=O)(=O)c2cccs2)cc(OC)c1`, `COc1cc(OC)c(C(=O)NNC(=O)c2ccc(NS(=O)(=O)c3cccs3)cc2)cc1OC` is higher in max activation: -2.4% for the first, 2.22% for the second.

Compared with `O=C(CSc1ncc(S(=O)(=O)c2ccc(Br)cc2)c(=O)[nH]1)Nc1ccc2c(c1)OCCO2`, `CCc1cccc(NC(=O)CN(C)S(=O)(=O)c2ccc3[nH]c4c(c3c2)CCCC4)c1` is lower in max activation: 0.197% for the first, -8.32% for the second.

First: Cc1ccc(C(=O)Nc2cc3c(cc2N2CCCC2)n(C)c(=O)c(=O)n3C)cc1
Second: Cn1c(=O)c(=O)n(C)c2cc(S(=O)(=O)CCC(=O)N3CCCCC3)ccc21
The max activation of the first is lower: -5.76% for the first, -3.93% for the second.

Compared with `Cc1c(NS(=O)(=O)c2cc(C(=O)NCCc3ccc(F)cc3)cc(Cl)c2Cl)c(=O)n(-c2ccccc2)n1C`, `Cc1c(NS(=O)(=O)c2ccc(Cl)cc2)c(=O)n(-c2ccccc2)n1C` is lower in max activation: 0.49% for the first, 0.215% for the second.

Compared with `NCCC[C@H](N)CC(=O)N[C@H]1CNC(=O)[C@H]([C@H]2C[C@H](O)NC(N)=N2)NC(=O)/C(=C/NC(N)=O)NC(=O)[C@H](CO)NC(=O)[C@H](CO)NC1=O` (β3hOrn-[Dap]SS[ΔAla(Z-3-ureido)][X2]; lactam 1-C), `Cc1ccc2c(=O)c(C(=O)c3ccc(F)cc3)cn(CC(=O)NC3CCCCC3)c2n1` is lower in max activation: 4.66% for the first, -2.6% for the second.

First: CCOCCn1c(C(C)C)nc2ccccc21
Second: CCc1nc2ccccc2n(CCOCCOCCn2c(=O)c(CC)nc3ccccc32)c1=O
The max activation of the first is lower: -2.13% for the first, 1.74% for the second.

Compared with `Cc1ccc(CSc2nc3cccnc3n2Cc2ccc(C(=O)NC3CC3)cc2)cc1`, `CCc1ccc(CN(Cc2ccco2)C(=O)c2ccccc2Cl)cc1` is lower in max activation: 2.04% for the first, -16.7% for the second.

First: CS(=O)(=O)NC(=O)CCC/C=C\C[C@H]1C(=O)C[C@@H](O)[C@@H]1/C=C/[C@H](O)COc1ccccc1
Second: CCCS(=O)(=O)c1ncc(Cl)c(C(=O)Nc2scc(-c3ccccc3)c2C(=O)OCC)n1
The max activation of the first is lower: -14.2% for the first, -8.93% for the second.

Compared with `C=C1CC[C@H](O)CC1=C/C=C1\CCC[C@]2(C)[C@@H]([C@H](C)/C=C/[C@H](C)C(C)C)CC[C@@H]12`, `Cc1c(O)cc2c(c1C)O[C@](C)(CCC[C@H](C)CCC[C@H](C)CCCC(C)C)CC2` is lower in max activation: 14.3% for the first, 13.3% for the second.

Going from `CCCN(CCC)CCNC(=O)Cn1cnc2sc(C)c(S(=O)(=O)N3CCC(C)CC3)c2c1=O` to `CCCCC(CC)CNC(=O)C1CCN(S(=O)(=O)c2cccc3nsnc23)CC1` (centres undefined), the max activation falls from -7.98% to -12.4%.

Going from `Cc1ccc(-c2nn3c(=O)cc(CN4CCN(C(=O)Nc5cccc(C(F)(F)F)c5)CC4)nc3s2)cc1` to `COc1cccc2c1cc1c(=O)n(CC(=O)N3CCN(c4cccc(Cl)c4)CC3)nc(C)n12`, the max activation rises from 5.13% to 9.45%.

Going from `COc1ccc(NC(=O)c2sc3nc(-c4cc5cccc(OC)c5oc4=O)[nH]c(=O)c3c2C)cc1` to `COc1ccc(NC(=O)CSc2nc3ncccc3[nH]2)c(OC)c1`, the max activation rises from -8.2% to -5.62%.

Going from `CSc1ncnc2c1ncn2CCCNCc1ccco1` to `Cc1cnc(CN(C)C(=O)CC2C(=O)NCCN2Cc2cccc(F)c2F)[nH]1` (centres undefined), the max activation rises from -2.72% to 4.65%.

Compared with `COc1cccc2c1cc1c(=O)n(CC(=O)N3CCN(c4ccccc4)CC3)nc(C)n12`, `O=C1c2cccc3cccc(c23)N1CN1CCN(c2ccccn2)CC1` is higher in max activation: 5.49% for the first, 7.73% for the second.

Compared with `Cc1cc(C)cc(C(=O)NCC(=O)OCC(=O)N2CCCCC2)c1`, `COc1cc(OC)cc(C(=O)NCC(=O)N2CCCCCCC2)c1` is lower in max activation: -0.844% for the first, -0.951% for the second.

Going from `Cc1nc(CN(C)C(=O)CC2C(=O)NCCN2Cc2ccc(F)cc2)cs1` (centres undefined) to `CC1CCCN(c2csc3ccc(F)cc3c2=O)C1` (centres undefined), the max activation rises from 0.365% to 5.02%.

First: CCc1ccc(OCC(O)CN2CCN(CCO)CC2)cc1 (centres undefined)
Second: Cc1cccc(OCC(O)CN2CCN(CCN3C(=O)c4cccc5cccc(c45)C3=O)CC2)c1C (centres undefined)
The max activation of the first is higher: -6.12% for the first, -7.59% for the second.

Compared with `O=S(=O)(c1ccc(OCC(O)CN2CCN(c3ccccc3Cl)CC2)cc1)N1CCOCC1` (centres undefined), `CC(C)c1ccccc1OCC(O)CN(CC(O)COc1cccc2ccccc12)C(C)C` (centres undefined) is higher in max activation: 7.66% for the first, 13.3% for the second.

Work on `O=C(Cn1c(-c2cccs2)cc2ccccc21)NCCc1ccc(Cl)cc1` yielded a max activation of -7.79%.

With `CCn1c(CNC(=O)c2cc(OC)c(OC)c(OC)c2)cc2cc(C)ccc21` the max activation was 30.2% (active).
In the case of `c1ccc(-c2cnc(CN3CCN(c4ccccc4)CC3)o2)cc1`, the max activation is reported as 47.7% (active).
With `COc1cc(SC#N)ccc1N=Cc1c(C)[nH]n(-c2ccc(C)cc2)c1=O` the max activation was 37.3% (active).
In the case of `C=CCOc1c2ccc(C(=O)N(CC)c3ccc(OC)cc3)cc2nn1C`, the max activation is reported as 36.4% (active).
`CCc1ccc(S(=O)(=O)Nc2cc3c(cc2N2CCCCC2)n(C)c(=O)c(=O)n3C)cc1` was tested, and the max activation was 33.6% (active).
`Cc1c(NS(=O)(=O)c2cccc(C(=O)Nc3ccc(SC(F)F)cc3)c2)c(=O)n(-c2ccccc2)n1C` was tested, and the max activation was 33.5% (active).
With `CCOCCn1c(-c2ccccc2)nc2ccccc21` the max activation was 65.4% (active).
In the case of `COc1cc2ccccc2cc1C(=O)Nc1ccc(NC(=O)c2cccs2)cc1`, the max activation is reported as 30% (active).
With `C=C1C(=C/C=C2\CCC[C@]3(C)[C@@H]([C@H](C)CCCC(C)(C)O)CC[C@@H]23)C[C@@H](O)C[C@@H]1O` the max activation was 31.6% (active).
`CSc1ncnc2c1ncn2CC(=O)C1CCC2C3CCC4=CC(=O)CCC4(C)C3CCC12C` (centres undefined) was tested, and the max activation was 53.2% (active).
For `CCN1CCN(C(=O)Cn2nc(C)n3c(cc4c(OC)cccc43)c2=O)CC1`, the max activation was 75.8% (active).
In the case of `COc1ccc(OC)c(CN2CCN(C(=O)CNC(=O)c3cc(C)cc(C)c3)CC2)c1`, the max activation is reported as 48.9% (active).
In the case of `CN(Cc1cccc2ncccc12)C(=O)CC1C(=O)NCCN1Cc1ccc(F)cc1` (centres undefined), the max activation is reported as 32.9% (active).
In the case of `Cc1ccccc1OCC(O)CN1CCN(c2ccccn2)CC1` (centres undefined), the max activation is reported as 41.3% (active).
For `OC(COc1cccc2ccccc12)CN1CCN(c2ccccn2)CC1` (centres undefined), the max activation was 66.5% (active).
`CC(C)c1ccc(OCC(O)CN2CCN(c3ccccn3)CC2)cc1` (centres undefined) was tested, and the max activation was 42.2% (active).
